# System: Caenorhabditis elegans L1 (N2)
# Experiment: survival and reproduction score of C. elegans L1 (0: 0-10 living worms, 1: 11-20, 2: 21-50, 3: >50, 4: overgrown) (score 0-4); higher = more worms, less nematicidal, active = 1 or less; extreme values may be limits of the assay
# Settings: 60 µM; 6 days; temperature: 20 °C
# How it was run: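 Synchronized C. elegans N2 L1s (about 20 per well) were grown in 96-well plates in liquid NGM with E. coli HB101 and compound at 60 µM final (0.6% v/v DMSO), shaken sealed at 200 rpm and 20 °C for 6 days. The ordinal score for survival and reproduction counted living worms per well under a dissection microscope. The scale ran 0 (0–10 worms) to 4 (overgrown, starved), averaged over two biological replicates.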
row,Structure (SMILES),survival and reproduction score
1,Brc1ccc(-c2noc(-c3ccc4c(c3)OCO4)n2)cc1,4 (inactive)
2,COc1ccc(C)cc1NC(=O)CSc1nnc(-c2ccc(Br)cc2)o1,4 (inactive)
3,Cc1cc(OCc2nc(-c3ccncc3)no2)cc(C)c1Br,4 (inactive)
4,C=CCOc1cccc(-c2nc(-c3cccnc3)no2)c1,0 (active)
5,COc1ccc(-c2nnc(SCC(=O)c3ccccc3)o2)cc1,4 (inactive)
6,Brc1cccc(-c2nc(-c3ccccc3)no2)c1,0 (active)
7,c1ccc(-c2noc(CSc3nc4ccccc4[nH]3)n2)cc1,4 (inactive)
8,CCOc1ccccc1-c1nc(-c2ccc(Br)cc2)no1,3 (inactive)
9,Cc1cccc(OCc2nc(-c3ccc(-n4cccc4)cc3)no2)c1,4 (inactive)
10,Cc1ccc(CSc2nnc(-c3cccc(Br)c3)o2)c(C)c1,4 (inactive)
11,COc1nc(-c2ccc(Cl)cc2)ccc1-c1noc(C)n1,4 (inactive)
12,Cc1cccc(-c2noc(-c3ccc(Cl)cc3)n2)c1,4 (inactive)
13,CCOc1ccccc1-c1nc(-c2ccc(NC(=O)CCc3ccc(OC)cc3)cc2)no1,4 (inactive)
14,COc1cccc(-c2noc(COc3ccc(C)c(C)c3)n2)c1,4 (inactive)
15,CCOc1nc(-c2ccc(C)cc2)ccc1-c1noc(-c2ccc(F)cc2)n1,2 (inactive)
16,Cc1cc(Cl)ccc1OCc1nc(-c2cccnc2)no1,4 (inactive)
17,Clc1ccccc1-c1nc(-c2ccc3c(c2)OCO3)no1,4 (inactive)
18,COc1cccc(-c2noc(-c3c(F)cccc3F)n2)c1,4 (inactive)
19,COc1ccc(CC(=O)Nc2ccc(-c3noc(COc4cccc(C)c4C)n3)cc2)cc1,4 (inactive)
20,COc1ccccc1OCc1nc(-c2cccc(Br)c2)no1,4 (inactive)

row,Structure (SMILES),survival and reproduction score
1,O=C(CSc1nnc(-c2ccccc2)o1)Nc1cccc(Br)c1,4 (inactive)
2,Brc1cccc(-c2nc(-c3cccnc3)no2)c1,4 (inactive)
3,Cc1cc(Cl)ccc1OCc1nc(-c2ccncc2)no1,0.5 (active)
4,Cc1ccc(C)c(OCc2nc(-c3ccccc3Cl)no2)c1,4 (inactive)
5,Cc1ccc(-c2noc(COc3cc(C)cc(C)c3)n2)cc1,4 (inactive)
6,Fc1ccc(-c2nc(-c3ccc4c(c3)OCO4)no2)cc1,4 (inactive)
7,O=C(CSc1nnc(-c2ccccc2)o1)Nc1cccc(F)c1,4 (inactive)
8,Clc1ccc(CSc2nnc(-c3ccccn3)o2)cc1,4 (inactive)
9,Cc1ccc(NC(=O)CSc2nnc(-c3ccccc3)o2)c(C)c1,4 (inactive)
10,CC(Sc1nnc(-c2cccnc2)o1)C(=O)c1ccccc1 (centres undefined),4 (inactive)
11,CC(C)C(=O)Nc1ccccc1-c1nc(-c2ccccn2)no1,4 (inactive)
12,O=C(Nc1ccc(-c2noc(-c3ccc(F)cc3)n2)cc1)c1ccc(Br)o1,1 (active)
13,O=C(CSc1nnc(-c2cccc(Br)c2)o1)c1ccc2c(c1)CCCC2,4 (inactive)
14,COc1nc(-c2ccccc2)ccc1-c1noc(-c2ccccc2C)n1,4 (inactive)
15,CCOc1ccc(-c2noc(-c3ccncc3)n2)cc1OC,4 (inactive)
16,CCOc1ccccc1-c1nc(-c2ccc(NC(=O)c3ccncc3)cc2)no1,4 (inactive)
17,Cc1cccc(OCc2nc(-c3ccc(Br)cc3)no2)c1,4 (inactive)
18,CCOc1cc(-c2nc(-c3ccc(C)nc3OCC)no2)cc(OCC)c1OCC,4 (inactive)
19,Cc1ccccc1-c1nnc(SCc2ccc(F)cc2)o1,3.5 (inactive)

# Reference: the supplement of paper PMC11219838
